Values joined by “and” are separate entries in the source; they are usually repeats but may differ in a detail not shown here. Equal values may be shown once. Records with an inconclusive call do not appear. Where a structure was tested more than once in an assay, its records may differ in their call. Active and inactive are the calls of the source. Unless noted, calls follow the shape of the full dose curve.
Experiments:
[1] = Nuclear factor erythroid 2-related factor 2/antioxidant responsive element (Nrf2/ARE) small molecule agonists: qHTS cell viability counter screen in human keratinocytes (AID 1919968; active = well fitted curve in the direction sought with a large enough effect in the repeat runs; an effect the other way counts as inactive or inconclusive; also: nearly all actives have a fitted effect of over 55% in size)
Outline: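 KeratinoSens HaCaT cells, 1,500/well, preincubated 5 h, then exposed to compounds in DMSO for 23 h at 37 C/5% CO2. Viability read as CellTiter-Fluor fluorescence after 1 h, in the same wells as the ARE-luciferase read.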

[2] = target: Gonadotropin-releasing hormone receptor (Homo sapiens) (UniProt P30968); assay: Human gonadotropin-releasing hormone receptor (GnRHR) small molecule agonists, calcium flux assay in GnRHR-HEK293 cells (AID 1920063); also: nearly all actives have a fitted effect of over 35% in size
Outline: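 HEK293 cells stably expressing human GnRHR were dye-loaded for 1 h at 37 C. Compound was added in agonist mode and fluorescence (Ex/Em 480/540) recorded kinetically for 3 min. Fifteen concentrations, triplicates.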

[3] = target: KiSS-1 receptor (Homo sapiens) (UniProt Q969F8); assay: Human kisspeptin (KISS1R) small molecule agonists, calcium flux assay in KISS1R-HEK293 cells (AID 1920064; active = well fitted curve in the direction sought with a large enough effect in the repeat runs; an effect the other way counts as inactive or inconclusive)
Outline: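 HEK293 cells stably expressing human KISS1R were loaded with calcium dye for 1 h at 37 C, then given compound; fluorescence (Ex/Em 480/540) was read kinetically for 3 min. Fifteen concentrations, triplicate.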

[4] = G protein-coupled receptor (GPCR) small molecule agonists, calcium flux assay: HEK293 wild type cell line counter screen (AID 1920065)
Outline: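 Wild-type HEK293 cells plated 18 h, loaded with calcium dye 1 h at 37 C, then compounds added in agonist mode (ATP as positive control). Kinetic fluorescence Ex/Em 480/540 recorded 3 min at 1 sec intervals; 15 concentrations, triplicate.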

[5] = p53 small molecule agonists, cell-based qHTS assay with human liver microsomes (AID 1963577);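 also: p53 response element beta-lactamase reporter cells with liver microsomes plus NADPH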
Outline: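 HLM-supplemented p53RE-bla reporter assay: 16 h compound exposure at 37 C, microsomes and NADPH each 0.5 mg/mL final, read by fluorescence intensity.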

[6] = p53 small molecule agonists, cell-based qHTS assay with rat liver microsomes (AID 1963578)
Outline: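 Quantitative HTS of the Tox21 10K library: p53RE-bla cells, rat liver microsomes plus NADPH at 0.5 mg/mL final each, 16 h at 37 C, beta-lactamase fluorescence detection.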

[7] = p53 small molecule agonists, cell-based qHTS assay with human liver microsomes: qHTS cell viability counter screen (AID 1963579); also: nearly all actives have a fitted effect of over 45% in size; also: potency is read from the fitted curve at half-maximal effect
Outline: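 Viability of p53RE-bla cells is measured as CellTiter-Glo luminescence following a 16 h, 37 C incubation with compound, liver microsomes from human donors and NADPH.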

[8] = p53 small molecule agonists, cell-based qHTS assay: qHTS cell viability counter screen (AID 1963581); also: nearly all actives have a fitted effect of over 45% in size
Outline: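 p53RE-bla HCT-116 cells, compounds added 5 h after plating and incubated 16 h at 37 C. Cytotoxicity measured in the same wells as intracellular ATP by CellTiter-Glo luminescence after 30 min at room temperature.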

[9] = cAMP Responsive Elements (CRE) small molecule agonists, cell-based qHTS assay (AID 1963590)
Outline: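 CRE-bla HEK 293T cells, 2,000/well in DMEM with 10% dialyzed FBS and 25 mM HEPES, pre-incubated 18 h at 37 C, then exposed to compound 3 h at 37 C. Beta-lactamase reporter read with LiveBLAzer B/G FRET substrate after 2 h at room temperature.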

[10] = cAMP Responsive Elements (CRE) small molecule antagonists, cell-based qHTS assay (AID 1963591; active = well fitted inhibition curve with a large enough effect in the signal ratio in the repeat runs, not every such curve was filed as active; the % refers to the signal ratio)
Outline: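 CRE-bla HEK293T cells plated 18 h, then given compound plus NKH477 at 0.25 uM final for 3 h at 37C. Beta-lactamase reporter read with LiveBLAzer B/G FRET substrate after 2 h at room temperature.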

[11] = target: Beta-2 adrenergic receptor (Homo sapiens) (UniProt P07550); assay: Adrenergic beta2 receptor (ADRB2) small molecule antagonists, cell-based qHTS assay (AID 1963592); also: series mostly up to about 92 µM; nearly all actives have a fitted effect of over 50% in size
Outline: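 Cells (CHO, stable ADRB2 overexpression) incubated 18-20hr at 37C; compounds added from DMSO; agonist mix (1nM isoproterenol, 100uM IBMX, 25uM Ro-20-1724) added; 0.5hr RT; d2-cAMP and anti-cAMP-cryptate added; 1hr RT; 665/615 nm read.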

[12] = target: Beta-2 adrenergic receptor (Homo sapiens) (UniProt P07550); assay: Adrenergic beta2 receptor (ADRB2) small molecule agonists, cell-based qHTS assay (AID 1963593);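 also: CHO cells stably overexpressing human ADRB2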
Outline: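 CHO cells stably over-expressing ADRB2 were plated overnight at 37C, then dosed with compounds plus a stimulation mix containing 100uM IBMX and 25uM Ro-20-1724 for 0.5hr at room temperature. cAMP was measured by HTRF competition, 1hr.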

[13] = target: D(2) dopamine receptor (Homo sapiens) (UniProt P14416); assay: Dopamine D2 receptor (DRD2) small molecule agonists, cell-based qHTS assay (AID 1963594); also: nearly all actives have a fitted effect of over 35% in size
Outline: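 HEK293 cells stably expressing DRD2 were cultured 24 h at 37 C, then given Ro20-1724 (0.1 mM final) and compounds for 10 min at room temperature. NKH477 (200nM) was then added for 30 min. cAMP was read by HTRF.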

[14] = target: D(2) dopamine receptor (Homo sapiens) (UniProt P14416); assay: Dopamine D2 receptor (DRD2) small molecule antagonists, cell-based qHTS assay (AID 1963595; active = well fitted inhibition curve with a large enough effect in the signal ratio in the repeat runs, with a control signal flat; the % refers to the signal ratio)
Outline: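 Human DRD2 antagonist qHTS measuring cAMP by HTRF. The cells are exposed to compound for 10 min, then to NKH477 (200 nM) and quinpirole (12 nM) for 30 min at RT, with Ro20-1724 (0.1 mM) present throughout.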

[15] = p53 small molecule agonists, cell-based qHTS assay with rat liver microsomes: qHTS cell viability counter screen (AID 1963580); also: nearly all actives have a fitted effect of over 45% in size
Outline: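 p53RE-bla HCT-116 cells (4,000/well) rested 5 h at 37 C, then given Tox21 compounds in DMSO with rat liver microsomes (0.5 mg/mL final) plus NADPH (0.5 mg/mL final) for 16 h at 37 C. Viability read by CellTiter-Glo luminescence after 30 min at room temperature.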

[16] = target: 5-hydroxytryptamine receptor 2A (Homo sapiens) (UniProt P28223); assay: 5-hydroxytryptamine receptor 2A (HTR2A) small molecule antagonists, cell-based qHTS assay (AID 1963586); also: nearly all actives have a fitted effect of over 45% in size
Outline: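 Antagonist-mode intracellular calcium assay: DOI (4 nM) added after 5 min compound pre-incubation at room temperature to dye-loaded HTR2A-CHO cells. Fluorescence followed for 3 min, sampled every second.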

[17] = target: 5-hydroxytryptamine receptor 2A (Homo sapiens) (UniProt P28223); assay: 5-hydroxytryptamine receptor 2A (HTR2A) small molecule agonists, cell-based qHTS assay (AID 1963587); also: nearly all actives have a fitted effect of over 30% in size
Outline: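 HTR2A-CHO cells, plated 18 h at 37 C/5% CO2, dye-loaded 1 h at 37 C; compounds in DMSO added by pin tool (agonist mode). Intracellular calcium flux read as kinetic fluorescence on FDSS over 2 min at 1 s intervals.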

[18] = target: Muscarinic acetylcholine receptor M1 (Homo sapiens) (UniProt P11229); assay: Cholinergic receptor muscarinic 1 (CHRM1) small molecule antagonists, cell-based qHTS assay (AID 1963588); also: nearly all actives have a fitted effect of over 40% in size
Outline: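 CHRM1-CHO calcium-flux assay, antagonist mode. Cells were seeded 18 h, dye-loaded 1 h at 37 C and given compound for 5 min at RT, then acetylcholine was added at 50nM. FDSS fluorescence was read 3 min; 15 concentrations, three runs.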

[19] = target: Muscarinic acetylcholine receptor M1 (Homo sapiens) (UniProt P11229); assay: Cholinergic receptor muscarinic 1 (CHRM1) small molecule agonists, cell-based qHTS assay (AID 1963589); also: nearly all actives have a fitted effect of over 35% in size
Outline: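 CHO cells stably expressing human CHRM1 were loaded with calcium dye for 1 h at 37 C, then compound was added in agonist mode. Intracellular calcium fluorescence was followed kinetically at 1 s intervals. Fifteen concentrations were tested in three independent runs.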

[20] = p53 small molecule agonists, cell-based qHTS assay (AID 1963582; active = well fitted activation curve with a large enough effect in the signal ratio in the repeat runs, not every such curve was filed as active; the % refers to the signal ratio)
Outline: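 p53RE-bla reporter cells, compounds added in DMSO after 5 h plating, incubated 16 h at 37 C. Beta-lactamase read via 2 h room-temperature LiveBLAzer B/G FRET substrate, fluorescence intensity.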
% is scaled to controls: 0 for no effect and ±100 for the full control effect.

Chain of KiSS-1 receptor (Homo sapiens) (Q969F8 whole entry, looked up): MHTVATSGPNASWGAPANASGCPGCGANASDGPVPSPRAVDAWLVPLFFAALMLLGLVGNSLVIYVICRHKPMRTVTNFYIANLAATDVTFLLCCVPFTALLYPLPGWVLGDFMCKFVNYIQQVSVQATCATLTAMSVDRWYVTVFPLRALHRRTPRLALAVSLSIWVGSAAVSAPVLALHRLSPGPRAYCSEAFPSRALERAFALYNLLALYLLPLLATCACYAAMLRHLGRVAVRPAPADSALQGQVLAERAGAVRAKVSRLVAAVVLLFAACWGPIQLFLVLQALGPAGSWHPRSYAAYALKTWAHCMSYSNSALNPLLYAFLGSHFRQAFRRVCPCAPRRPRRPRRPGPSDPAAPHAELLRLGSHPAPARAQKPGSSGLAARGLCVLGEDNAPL
Chain of Muscarinic acetylcholine receptor M1 (Homo sapiens) (P11229 whole entry, looked up): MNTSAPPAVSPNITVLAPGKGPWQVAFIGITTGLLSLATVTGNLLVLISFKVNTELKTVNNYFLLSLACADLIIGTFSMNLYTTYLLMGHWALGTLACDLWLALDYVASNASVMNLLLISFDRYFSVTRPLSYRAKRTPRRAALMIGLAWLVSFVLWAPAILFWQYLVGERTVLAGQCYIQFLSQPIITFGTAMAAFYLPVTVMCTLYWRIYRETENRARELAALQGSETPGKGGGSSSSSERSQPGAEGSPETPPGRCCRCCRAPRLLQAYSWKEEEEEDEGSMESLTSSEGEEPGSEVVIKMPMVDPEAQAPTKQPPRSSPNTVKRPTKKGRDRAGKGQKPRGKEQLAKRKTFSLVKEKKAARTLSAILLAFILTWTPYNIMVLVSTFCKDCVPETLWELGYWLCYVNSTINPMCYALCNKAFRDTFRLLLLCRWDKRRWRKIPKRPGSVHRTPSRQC
Chain of Beta-2 adrenergic receptor (Homo sapiens) (P07550 whole entry, looked up): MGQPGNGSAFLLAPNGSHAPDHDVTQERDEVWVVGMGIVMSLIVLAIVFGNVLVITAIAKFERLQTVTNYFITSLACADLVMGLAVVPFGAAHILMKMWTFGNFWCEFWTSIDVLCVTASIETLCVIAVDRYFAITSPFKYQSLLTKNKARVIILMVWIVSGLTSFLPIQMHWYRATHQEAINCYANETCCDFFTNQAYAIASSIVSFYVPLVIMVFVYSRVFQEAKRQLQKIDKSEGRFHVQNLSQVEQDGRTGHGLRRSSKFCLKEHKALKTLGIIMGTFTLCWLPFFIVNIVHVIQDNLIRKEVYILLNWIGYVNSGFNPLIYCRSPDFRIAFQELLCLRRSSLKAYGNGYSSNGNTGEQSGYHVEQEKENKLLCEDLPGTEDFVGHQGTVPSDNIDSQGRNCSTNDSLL
Chain of Gonadotropin-releasing hormone receptor (Homo sapiens) (P30968 whole entry, looked up): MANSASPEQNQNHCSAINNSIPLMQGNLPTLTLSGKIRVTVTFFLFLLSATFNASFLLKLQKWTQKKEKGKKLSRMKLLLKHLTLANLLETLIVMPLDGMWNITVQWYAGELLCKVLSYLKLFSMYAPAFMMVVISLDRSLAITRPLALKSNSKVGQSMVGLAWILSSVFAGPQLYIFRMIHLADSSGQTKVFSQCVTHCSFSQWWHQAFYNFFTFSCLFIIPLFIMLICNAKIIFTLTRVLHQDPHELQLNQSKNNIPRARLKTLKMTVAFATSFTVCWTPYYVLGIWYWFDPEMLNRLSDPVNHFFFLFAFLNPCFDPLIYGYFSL
Chain of 5-hydroxytryptamine receptor 2A (Homo sapiens) (P28223 whole entry, looked up): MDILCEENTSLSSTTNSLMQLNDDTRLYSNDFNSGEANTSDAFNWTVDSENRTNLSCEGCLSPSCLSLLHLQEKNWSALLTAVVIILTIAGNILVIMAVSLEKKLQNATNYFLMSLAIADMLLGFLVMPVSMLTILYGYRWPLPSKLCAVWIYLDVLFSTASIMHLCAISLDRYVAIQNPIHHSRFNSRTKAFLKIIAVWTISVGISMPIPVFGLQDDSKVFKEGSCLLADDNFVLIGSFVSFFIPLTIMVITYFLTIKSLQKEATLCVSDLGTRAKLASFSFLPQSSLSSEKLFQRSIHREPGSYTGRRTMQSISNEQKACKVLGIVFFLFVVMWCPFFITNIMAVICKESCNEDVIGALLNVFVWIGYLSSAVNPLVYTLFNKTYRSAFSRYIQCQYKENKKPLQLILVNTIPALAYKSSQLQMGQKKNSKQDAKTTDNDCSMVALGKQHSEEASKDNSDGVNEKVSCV
Chain of D(2) dopamine receptor (Homo sapiens) (P14416 whole entry, looked up): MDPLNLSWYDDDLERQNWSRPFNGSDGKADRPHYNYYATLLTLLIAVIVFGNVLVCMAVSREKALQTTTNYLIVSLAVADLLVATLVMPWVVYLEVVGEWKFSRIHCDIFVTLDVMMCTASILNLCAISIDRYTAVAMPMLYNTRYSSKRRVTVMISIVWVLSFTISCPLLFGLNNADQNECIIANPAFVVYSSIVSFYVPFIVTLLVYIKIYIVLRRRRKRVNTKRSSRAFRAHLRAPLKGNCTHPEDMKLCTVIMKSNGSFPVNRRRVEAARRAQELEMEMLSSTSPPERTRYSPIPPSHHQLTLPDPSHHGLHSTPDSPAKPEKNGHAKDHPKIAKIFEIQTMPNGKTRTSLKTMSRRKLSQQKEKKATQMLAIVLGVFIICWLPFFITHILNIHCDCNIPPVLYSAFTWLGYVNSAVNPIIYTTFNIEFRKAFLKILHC

Nc1nc(N)nc(NC2CC2)n1
inactive: Potency [1] | Potency [2] | Potency [3] | Potency [4] | Potency [5] | Potency [6] | Potency [7] | Potency [8] | Potency [9] | Potency [10] | Potency [11] | Potency [12] | Potency [13] | Potency [14]

Cl
inactive: Potency [1] | Potency [2] | Potency [3] | Potency [4] | Potency [7] | Potency [15] | Potency [8] | Potency [16] | Potency [17] | Potency [18] | Potency [19] | Potency [9] | Potency [12] | Potency [13] | Potency [14]

CCCCn1cc[n+](C)c1
inactive: Potency [1] | Potency [2] | Potency [3] | Potency [4] | Potency [15] | Potency [8] | Potency [16] | Potency [17] | Potency [18] | Potency [19] | Potency [9] | Potency [10] | Potency [11] | Potency [12] | Potency [13] | Potency [14]
inactive and 40.8 µM (active): Potency [7]

CC(=O)O
inactive: Potency [1] | Potency [2] | Potency [3] | Potency [4] | Potency [7] | Potency [15] | Potency [8] | Potency [16] | Potency [17] | Potency [18] | Potency [19] | Potency [9] | Potency [11] | activation [12] -4.33% [at 8.39 µM] | Potency [13] | Potency [14]

CCCCCc1cc(O)cc(O)c1
inactive: Potency [1] | Potency [2] | Potency [3] | Potency [4] | Potency [5] | Potency [7] | Potency [15] | Potency [20] | Potency [16] | Potency [17] | Potency [11] | Potency [12] | Potency [13] | Potency [14]

S=C1NCCN1
inactive: Potency [1] | Potency [2] | Potency [3] | Potency [4] | Potency [5] | Potency [6] | Potency [7] | Potency [8] | Potency [20] | Potency [16] | Potency [18] | Potency [19] | Potency [9] | Potency [10] | Potency [11] | Potency [13] | Potency [14]

O=C(O)C1C(C(=O)O)C2(Cl)C(Cl)=C(Cl)C1(Cl)C2(Cl)Cl (stereo not drawn)
inactive: Potency [1] | Potency [2] | Potency [3] | Potency [4] | Potency [5] | Potency [7] | Potency [15] | Potency [8] | Potency [20] | Potency [16] | Potency [18] | Potency [19] | Potency [9] | Potency [10] | Potency [11] | Potency [12] | Potency [13] | Potency [14]

CCN(CC)CCO
inactive: Potency [1] | Potency [2] | Potency [3] | Potency [4] | Potency [5] | Potency [6] | Potency [15] | Potency [8] | Potency [20] | Potency [16] | Potency [18] | Potency [19] | Potency [9] | Potency [10] | Potency [11] | Potency [13] | Potency [14]
